In general, inhibition refers to the relative decrease from the control value, in per cent.

In all, about 290,000 compounds went through this assay and about 3,000 (1%) were called active. How the calls were made is not given here. The full list was thinned out, with actives kept by preference.

For this assay, the target named is Polyadenylate-binding protein 1 (Homo sapiens) (UniProt P11940). The experiment in a line: blockers of PABP interaction with poly(A) – biochemical, fluorescence polarization, uHTS, primary screen (AID 2014).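 Further: calls also rest on retests at 20 µM and on dose response follow-up.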 The conditions noted are these: PABP-poly(A) RNA binding, stronger effect = higher value. (Fluorescence polarisation rises when a labelled molecule tumbles more slowly, as on binding a larger partner.)
Polyadenylate-binding protein 1 (Homo sapiens), sequence (P11940 whole entry, looked up): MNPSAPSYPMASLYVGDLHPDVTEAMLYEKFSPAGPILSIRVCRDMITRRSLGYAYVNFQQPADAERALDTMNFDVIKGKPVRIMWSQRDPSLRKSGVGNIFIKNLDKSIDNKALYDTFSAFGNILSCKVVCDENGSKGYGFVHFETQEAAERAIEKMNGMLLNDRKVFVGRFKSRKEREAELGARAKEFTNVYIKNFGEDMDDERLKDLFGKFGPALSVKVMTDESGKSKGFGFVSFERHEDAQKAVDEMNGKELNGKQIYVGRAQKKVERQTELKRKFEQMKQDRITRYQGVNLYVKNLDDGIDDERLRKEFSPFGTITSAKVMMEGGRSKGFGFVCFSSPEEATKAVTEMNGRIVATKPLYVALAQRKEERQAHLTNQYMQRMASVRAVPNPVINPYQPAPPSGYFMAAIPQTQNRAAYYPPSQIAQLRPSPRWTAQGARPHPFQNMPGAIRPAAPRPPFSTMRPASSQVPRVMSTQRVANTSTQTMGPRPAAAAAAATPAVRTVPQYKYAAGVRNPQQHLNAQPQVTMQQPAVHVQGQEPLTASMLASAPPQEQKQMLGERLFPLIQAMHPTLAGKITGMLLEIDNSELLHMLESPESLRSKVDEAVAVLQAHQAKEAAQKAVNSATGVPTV

Take `CCOc1ccc(S(=O)(=O)Nc2ccc(OC)nc2)cc1`: the inhibition (at 35 µM) is 9.7% (inactive).

As for `CC(NC(=O)CCCC1CCCCC1)c1ccc(S(N)(=O)=O)cc1` (configuration not stated), the inhibition (at 35 µM) is -0.5% (inactive).

For the molecule `COc1cc(/C=C(\C#N)C(=O)Nc2ccc3ccccc3c2)c([N+](=O)[O-])cc1OC`, the inhibition by setting is: (at 35 µM) -2.3% (active); (confirmation repeats, at 20 µM) 70.5%.

As to `COc1ccc2c(C)c(CCC(=O)NC3CC3)c(=O)oc2c1C`, the inhibition (at 35 µM) is 11.8% (inactive).

For the molecule `O=C(CCCN1C(=O)/C(=C/c2ccco2)SC1=S)Nc1ccccc1`, the inhibition runs as follows: (at 35 µM) 17.5% (active); (confirmation repeats, at 20 µM) 52.5%.

In the case of `COc1cccc(NC(=S)NCc2ccco2)c1`, the inhibition (at 35 µM) is 3.2% (inactive).

As for `CC1CCN(C(=O)c2ccc3c(=O)n4c(nc3c2)CCCCC4)CC1`, the inhibition (at 35 µM) is 3.8% (inactive).

Consider `Cc1cc(C)n2nc(SCC(N)=O)nc2n1`, for which the inhibition reads like this: (at 35 µM) 51.5% (active); (confirmation repeats, at 20 µM) 81.1%.

Take `Cc1cccc(NS(=O)(=O)c2cc(Cl)ccc2Cl)n1`: under “at 35 µM”, the inhibition is -4.9% (inactive).

For the molecule `COc1cc(C(=O)N2CCN(C3CCC(C)CC3)CC2)cc(OC)c1OC` (configuration not stated), under “at 35 µM”, the inhibition was 7.5% (inactive).

As to `Cc1ccc(S(=O)(=O)N2CCC(Oc3ccc(-n4cnnn4)cc3)CC2)cc1`, the inhibition (at 35 µM) is 6.3% (inactive).

`Cc1c(C2=CCN(S(=O)(=O)c3ccc(Cl)cc3)CC2)c2ccccc2n1C`: the inhibition (at 35 µM) is 4.5% (active) and the inhibition (confirmation repeats, at 20 µM) is 95.9%.

For `O=C(CCNS(=O)(=O)c1cccs1)N1CCN(c2ccc(F)cc2)CC1`, where the note is “at 35 µM”, the inhibition was 2.5% (inactive).

For the molecule `CN(C)CCCNC(=S)N1CCC(c2nc3ccccc3[nH]2)CC1`, for the setting “at 35 µM”, the inhibition was -6% (inactive).

Turning to `CS(=O)(=O)c1sc2nc(-c3ccccc3)cc(-c3ccccc3)c2c1N`, under “at 35 µM”, the inhibition is 117% (active).

As to `COc1ccc(-c2oc3ncnc(NCCCO)c3c2-c2ccc(OC)cc2)cc1`, the inhibition (at 35 µM) is 7.6% (inactive).

For `COc1ccc(N2CCN(C(=O)c3ccccc3NC(=O)C3=C(C)OCCS3)CC2)cc1`, the inhibition (at 35 µM) was -6.5% (inactive).

Turning to `CCc1ccc(N2CC(C(=O)N3CCCCCC3)CC2=O)cc1` (configuration not stated), for the setting “at 35 µM”, the inhibition was -12.2% (inactive).

`Cc1cc(C)c(C#N)c(SCc2[nH]nc3c2C(c2ccccc2)C(C#N)=C(N)O3)n1` (configuration not stated): the inhibition (at 35 µM) was -7.3% (inactive).

On to `COc1ccc(C(CNC(=O)c2ccc(S(=O)(=O)Nc3ccccc3F)cc2)N(C)C)cc1` (configuration not stated), for which the inhibition (at 35 µM) is 53.4% (active) and the inhibition (confirmation repeats, at 20 µM) was found to be 116%.

For `Cn1ncc(Br)c1C(=O)NC1CCCC1`, the inhibition (at 35 µM) is 2.8% (inactive).

For the molecule `Brc1ccc(CSc2ccc(-c3ccco3)nn2)cc1`, the inhibition is -6.1% (inactive) (at 35 µM) and 5.9% (confirmation repeats, at 20 µM).

As to `Cc1ccc(C2SCC(=O)N2c2ccccc2)cc1` (configuration not stated), the inhibition (at 35 µM) is -0.7% (inactive).

With `COc1ccccc1C1=Nc2cccc3cccc(c23)N1`, the inhibition runs as follows: (at 35 µM) 65.3% (active); (confirmation repeats, at 20 µM) 86.4%.

Take `COc1ccccc1N1CCN(S(=O)(=O)c2ccc(Cl)cc2)CC1`: the inhibition (at 35 µM) was -9.7% (inactive).

Consider `COc1cccc(/C=C2\Sc3ccc(C(=O)NCC4CCCO4)cc3N(C)C2=O)c1` (configuration not stated), for which the inhibition (at 35 µM) was 8.6% (inactive).

On to `Cc1cc(Cl)c2oc(C(=O)NC(C)c3ccncn3)c(C)c2c1` (configuration not stated), for which the inhibition (at 35 µM) is -10% (inactive).

`CCOc1ccc(N(C(=O)c2snc(C(N)=O)c2N)C(C(=O)NCC2CCCO2)c2c[nH]c3ccccc23)cc1` (configuration not stated): under “at 35 µM”, the inhibition is 8.6% (inactive).

`COc1ccc(CCn2c(-c3ccco3)nc3nc4ccccc4nc32)cc1OC`: the inhibition (at 35 µM) is 12.4% (inactive).

Take `COc1ccc(-c2csc(Nc3ccc(O)cc3)n2)cc1`: for the setting “at 35 µM”, the inhibition was 6.1% (inactive).

For the molecule `COc1ccc(CCNC(=O)c2ccccc2OCc2ccccc2)cc1`, the inhibition (at 35 µM) is -3.4% (inactive).

With `CCc1nnc(NC(=O)CCC(=O)N2CCN(c3cc(C)ccc3C)CC2)s1`, the inhibition (at 35 µM) was 11.5% (inactive).

In the case of `Cc1ccc(CNC(=O)CCN2C(=O)[C@@H]3Cc4ccccc4CN3C2=O)cc1`, the inhibition (at 35 µM) was 10.4% (inactive).

Take `CC1(C)Oc2ccc3ccc(=O)oc3c2/C(=N/O)C1=O`: the inhibition (at 35 µM) was -7% (inactive).

Take `Cc1cc(C(=O)CSc2nc(N)cc(=O)[nH]2)c(C)n1Cc1ccco1`: the inhibition (at 35 µM) is 10.5% (inactive).

These data come from PubChem BioAssay AID2014 (Sanford-Burnham Center for Chemical Genomics, 2009).
